PubChem BioAssay (NCATS)
Inconclusive results are not listed. Activity calls are given as the source filed them. Calls come from the whole dose curve; as a rule, active = well fitted curve in the direction sought with a large enough effect; inconclusive = small, poorly fitted or top-dose-only effect, or another doubt; inactive = no such curve, though single readings can be large; an effect the other way counts as inactive or inconclusive.

Assays:
MCC-13 = assay: qHTS assay to identify novel small-molecules to repurpose for Merkel cell carcinoma treatment (AID 1296009); settings: MCC and control cell lines, CellTiter-Glo viability, 72 h; series mostly up to 46 µM; note: nearly all actives have a fitted effect of over 60% in size; note: potency is the fitted concentration of half-maximal effect
Procedure, shortened: (§1)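 After compound transfer in DMSO, plates were kept 72 hr at 37 degree celsius. Luminescent ATP signal from CellTiter-Glo served as viability measure, normalized against DMSO and no-cell controls.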

MCC-26 = assay: as above; settings: MCC and control cell lines, CellTiter-Glo viability, 72 h; series mostly up to 46 µM
Procedure, shortened: as §1

MKL-1 = assay: as above; settings: MCC and control cell lines, CellTiter-Glo viability, 72 h; series mostly up to 46 µM
Procedure, shortened: as §1

MKL-2 = assay: as above; settings: MCC and control cell lines, CellTiter-Glo viability, 72 h; series mostly up to 46 µM
Procedure, shortened: as §1

UISO = assay: as above; settings: MCC and control cell lines, CellTiter-Glo viability, 72 h; series mostly up to 46 µM
Procedure, shortened: as §1

WaGa = assay: as above; settings: MCC and control cell lines, CellTiter-Glo viability, 72 h; series mostly up to 46 µM
Procedure, shortened: as §1

CAOV3 = assay: Primary qHTS to identify gynecologic anti-cancer compounds using libraries of approved drugs and bioactive compounds (AID 1345084); settings: Gynecologic cancer cell panel viability, ATPlite luminescence, 48 h; series mostly up to 57.5 µM; note: nearly all actives have a fitted effect of over 55% in size; note: potency is the fitted concentration of half-maximal effect
Procedure, shortened: (§2)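 Five-concentration response, 48 h; readout is ATP-driven luciferase luminescence.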

CASKI = assay: as above; settings: Gynecologic cancer cell panel viability, ATPlite luminescence, 48 h; series mostly up to 57.5 µM
Procedure, shortened: as §2

OV90 = assay: as above; settings: Gynecologic cancer cell panel viability, ATPlite luminescence, 48 h; series mostly up to 57.5 µM
Procedure, shortened: as §2

PA-1 = assay: as above; settings: Gynecologic cancer cell panel viability, ATPlite luminescence, 48 h; series mostly up to 57.5 µM
Procedure, shortened: as §2

Tov-21-G = assay: as above; settings: Gynecologic cancer cell panel viability, ATPlite luminescence, 48 h; series mostly up to 57.5 µM
Procedure, shortened: as §2

Es-2 = assay: as above; settings: Gynecologic cancer cell panel viability, ATPlite luminescence, 48 h; series mostly up to 57.5 µM
Procedure, shortened: as §2

HeLa = assay: as above; settings: Gynecologic cancer cell panel viability, ATPlite luminescence, 48 h; series mostly up to 57.5 µM
Procedure, shortened: as §2

Hek293T = assay: as above; settings: Gynecologic cancer cell panel viability, ATPlite luminescence, 48 h, control line for the selectivity index; series mostly up to 57.5 µM
Procedure, shortened: as §2

JEG-3 = assay: as above; settings: Gynecologic cancer cell panel viability, ATPlite luminescence, 48 h; series mostly up to 57.5 µM
Procedure, shortened: as §2

SKOV3 = assay: as above; settings: Gynecologic cancer cell panel viability, ATPlite luminescence, 48 h; series mostly up to 57.5 µM
Procedure, shortened: as §2

Tov112D = assay: as above; settings: Gynecologic cancer cell panel viability, ATPlite luminescence, 48 h; series mostly up to 57.5 µM
Procedure, shortened: as §2

[1] = Drug repurposing screens with cells derived from glioblastoma tumor samples (AID 1345199); settings: GBM patient neurospheres viability, ATP luminescence, 48 h; note: nearly all actives have a fitted effect of over 40% in size
Procedure, shortened: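 Four patient lines of CD133+ GBM neurospheres were screened at several concentrations; hits were retested in those lines plus three slower-growing GBM lines, using 48-hour treatment and ATP-based viability.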

C33A = assay: Primary qHTS to identify gynecologic anti-cancer compounds using libraries of approved drugs and bioactive compounds (AID 1345084); settings: Gynecologic cancer cell panel viability, ATPlite luminescence, 48 h; series mostly up to 57.5 µM; note: nearly all actives have a fitted effect of over 55% in size; note: potency is the fitted concentration of half-maximal effect
Procedure, shortened: as §2

[2] = at 45.9 µM (top of the series), tumour line B
[3] = at 45.9 µM (top of the series), tumour line D
[4] = at 46.1 µM (top of the series), tumour line C
[5] = at 20 µM (top of the series), tumour line C
[6] = at 21.2 µM (top of the series), tumour line B
[7] = at 21.2 µM (top of the series), tumour line D
[8] = at 46 µM (top of the series), tumour line A
% is set by controls: 0 for no effect and ±100 for the full control effect.

CCCCCCC[N+](CC)(CC)CCCCc1ccc(Cl)cc1
active: Potency (MKL-1) 0.596 µM | Potency (MKL-2) 0.237 µM | Potency (UISO) 4.73 µM | Potency (WaGa) 0.668 µM | Potency (CAOV3) 11.2 µM | Potency (CASKI) 10 µM | Potency (OV90) 10 µM | Potency (PA-1) 4.47 µM | Potency (Tov-21-G) 20 µM
inactive: Potency (MCC-13) | Potency (MCC-26)

CO/N=C1\CN(c2nc3c(cc2F)c(=O)c(C(=O)O)cn3C2CC2)CC1CN (configuration not stated)
inactive: Potency (MCC-13) | Potency (MCC-26) | Potency (MKL-1) | Potency (MKL-2) | Potency (UISO) | Potency (WaGa) | Potency (CAOV3) | Potency (CASKI) | Potency (Es-2) | Potency (HeLa) | Potency (Hek293T) | Potency (JEG-3) | Potency (OV90) | Potency (SKOV3) | Potency (Tov-21-G) | Potency (Tov112D) | activity, negative = cell killing [1, 2] -0.703% | activity, negative = cell killing [1, 3] -7.84% | activity, negative = cell killing [1, 4] 13.8%

CCCC(=O)Nc1ccc(OCC(O)CNC(C)C)c(C(C)=O)c1 (configuration not stated)
inactive: Potency (MCC-13) | Potency (MCC-26) | Potency (MKL-1) | Potency (MKL-2) | Potency (UISO) | Potency (WaGa) | Potency (C33A) | Potency (CASKI) | Potency (Es-2) | Potency (HeLa) | Potency (Hek293T) | Potency (JEG-3) | Potency (OV90) | Potency (PA-1) | Potency (SKOV3) | Potency (Tov-21-G) | Potency (Tov112D) | activity, negative = cell killing [1, 5] -9.42% | activity, negative = cell killing [1, 6] -3.87% | activity, negative = cell killing [1, 7] 11%

CC1(C)O[C@@H]2[C@@H](CO[C@@]3(COS(N)(=O)=O)OC(C)(C)O[C@@H]23)O1
inactive: Potency (MCC-13) | Potency (MCC-26) | Potency (MKL-1) | Potency (MKL-2) | Potency (UISO) | Potency (WaGa) | Potency (C33A) | Potency (CASKI) | Potency (Es-2) | Potency (HeLa) | Potency (Hek293T) | Potency (JEG-3) | Potency (OV90) | Potency (PA-1) | Potency (SKOV3) | Potency (Tov-21-G) | Potency (Tov112D) | activity, negative = cell killing [1, 2] 2.05% | activity, negative = cell killing [1, 3] -22.3% | activity, negative = cell killing [1, 8] -14.9% | activity, negative = cell killing [1, 4] -2.36%

O=C1OC(c2ccc(O)cc2)(c2ccc(O)cc2)c2ccccc21
inactive: Potency (MCC-13) | Potency (MCC-26) | Potency (MKL-1) | Potency (MKL-2) | Potency (UISO) | Potency (WaGa) | Potency (C33A) | Potency (CASKI) | Potency (Es-2) | Potency (HeLa) | Potency (Hek293T) | Potency (JEG-3) | Potency (PA-1) | Potency (Tov-21-G) | Potency (Tov112D) | activity, negative = cell killing [1, 2] -16.9% | activity, negative = cell killing [1, 3] -16.2% | activity, negative = cell killing [1, 4] 2.26%
active: Potency (OV90) 28.2 µM

Cc1cccn2c(=O)c(-c3nnn[nH]3)cnc12
inactive: Potency (MCC-13) | Potency (MCC-26) | Potency (MKL-1) | Potency (MKL-2) | Potency (UISO) | Potency (WaGa) | Potency (C33A) | Potency (CAOV3) | Potency (CASKI) | Potency (Es-2) | Potency (HeLa) | Potency (JEG-3) | Potency (OV90) | Potency (PA-1) | Potency (SKOV3) | Potency (Tov-21-G) | Potency (Tov112D) | activity, negative = cell killing [1, 2] -8.75% | activity, negative = cell killing [1, 3] -11.1% | activity, negative = cell killing [1, 8] -23.8% | activity, negative = cell killing [1, 4] -18.6%

COc1cc(OC)cc(OC)c1
inactive: Potency (MCC-13) | Potency (MCC-26) | Potency (MKL-1) | Potency (MKL-2) | Potency (UISO) | Potency (WaGa) | Potency (C33A) | Potency (CASKI) | Potency (Es-2) | Potency (HeLa) | Potency (Hek293T) | Potency (JEG-3) | Potency (OV90) | Potency (PA-1) | Potency (SKOV3) | Potency (Tov-21-G) | Potency (Tov112D) | activity, negative = cell killing [1, 2] -3.53% | activity, negative = cell killing [1, 3] 7.76% | activity, negative = cell killing [1, 8] -12.5% | activity, negative = cell killing [1, 4] -1.01%

Cc1ccccc1C(=O)Nc1ccc(C(=O)N2CCCC(N(C)C)c3ccccc32)cc1 (configuration not stated)
inactive: Potency (MCC-13) | Potency (MCC-26) | Potency (MKL-1) | Potency (MKL-2) | Potency (UISO) | Potency (WaGa) | Potency (C33A) | Potency (JEG-3) | Potency (OV90)
active: Potency (Tov112D) 8.91 µM

C[C@@H]1C[C@H]2[C@@H]3C[C@H](F)C4=CC(=O)C(Cl)=C[C@]4(C)[C@@]3(F)[C@@H](O)C[C@]2(C)[C@@]1(O)C(=O)CO
inactive: Potency (MCC-13) | Potency (MCC-26) | Potency (MKL-1) | Potency (MKL-2) | Potency (UISO) | Potency (WaGa) | Potency (C33A) | Potency (CASKI) | Potency (Es-2) | Potency (HeLa) | Potency (Hek293T) | Potency (JEG-3) | Potency (OV90) | Potency (PA-1) | Potency (SKOV3) | Potency (Tov-21-G) | Potency (Tov112D) | activity, negative = cell killing [1, 2] -15.9% | activity, negative = cell killing [1, 3] -23.3% | activity, negative = cell killing [1, 4] -24.8%

CCCC(=O)O[C@]1(C(=O)CO)CC[C@H]2[C@@H]3CCC4=CC(=O)CC[C@]4(C)[C@H]3[C@@H](O)C[C@@]21C
inactive: Potency (MCC-13) | Potency (MCC-26) | Potency (MKL-1) | Potency (MKL-2) | Potency (UISO) | Potency (WaGa) | Potency (C33A) | Potency (CASKI) | Potency (Es-2) | Potency (HeLa) | Potency (Hek293T) | Potency (JEG-3) | Potency (OV90) | Potency (PA-1) | Potency (SKOV3) | Potency (Tov-21-G) | Potency (Tov112D) | activity, negative = cell killing [1, 2] 1.95% | activity, negative = cell killing [1, 3] -21.3% | activity, negative = cell killing [1, 8] -2.7% | activity, negative = cell killing [1, 4] 6.32%

COc1ccc(OC)c(C(O)CNC(=O)CN)c1 (configuration not stated)
inactive: Potency (MCC-13) | Potency (MCC-26) | Potency (MKL-1) | Potency (MKL-2) | Potency (UISO) | Potency (WaGa) | Potency (C33A) | Potency (CAOV3) | Potency (CASKI) | Potency (Es-2) | Potency (HeLa) | Potency (JEG-3) | Potency (OV90) | Potency (PA-1) | Potency (SKOV3) | Potency (Tov-21-G) | Potency (Tov112D) | activity, negative = cell killing [1, 5] -8.51% | activity, negative = cell killing [1, 6] -10.1% | activity, negative = cell killing [1, 7] -7.78% | activity, negative = cell killing ([1]; at 21.3 µM (top of the series), tumour line A) -30.8%

CN(C/C=C/c1ccccc1)Cc1cccc2ccccc12
inactive: Potency (MCC-13) | Potency (MCC-26) | Potency (MKL-1) | Potency (MKL-2) | Potency (WaGa) | Potency (C33A) | Potency (CAOV3) | Potency (CASKI) | Potency (Es-2) | Potency (HeLa) | Potency (JEG-3) | Potency (OV90) | Potency (PA-1) | Potency (Tov-21-G) | Potency (Tov112D) | activity, negative = cell killing [1, 2] -26.7% | activity, negative = cell killing [1, 3] -18.5% | activity, negative = cell killing [1, 4] -27.1%
